Results: PubChem BioAssay (NCI)
“And” between values parts separate entries of the source, which are not always exact repeats. Identical values can stand only once. About 79,000 compounds went through this panel and 15% of them were active in at least one assay; those are over-represented in the sample as a whole. The source made the active and inactive calls. No stated cut-off is given here; in the data, active means growth inhibition above about 70%; inactive means the rest. Where a SMILES comes first, the peptide text is derived from it.

Legend:
[1] = NCI Yeast Anticancer Drug Screen. Data for the rad50 strain (AID 155);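 further: 0% = growth of vehicle-only cultures of the same strain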; details: S. cerevisiae rad50 strain growth inhibition, hits give high values; at 50.0 µM unless noted
Summary of the method: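 A DNA repair-deficient yeast mutant serves as the test organism; compound-induced growth inhibition is calculated against vehicle-treated cells.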

[2] = NCI Yeast Anticancer Drug Screen. Data for the mec2-1 strain (AID 157); details: S. cerevisiae mec2-1 strain, hits give high values; at 50.0 µM unless noted
Summary of the method: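 Yeast mec2-1 mutant treated with compound. Readout: growth inhibition vs vehicle controls.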

[3] = NCI Yeast Anticancer Drug Screen. Data for the sgs1 mgt1 strain (AID 161);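 further: 0% = growth of cultures given vehicle only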; details: S. cerevisiae sgs1 mgt1 strain, hits give high values; at 50.0 µM unless noted
Summary of the method: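 Test agents were incubated with a DNA-repair-mutant yeast strain. Growth was then read and compared against vehicle-treated controls.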

[4] = NCI Yeast Anticancer Drug Screen. Data for the cln2 rad14 strain (AID 165);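 further: 0% = growth equal to vehicle treated cultures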; details: S. cerevisiae cln2 rad14 strain, hits give high values; at 50.0 µM unless noted
Summary of the method: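 cln2 rad14 yeast strain; compound exposure; growth inhibition read vs vehicle controls.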

[5] = NCI Yeast Anticancer Drug Screen. Data for the bub3 strain (AID 167); details: S. cerevisiae bub3 mutant strain, hits give high values; at 50.0 µM unless noted
Summary of the method: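 Inhibition values come from growth of compound-treated mutant yeast normalised to vehicle-treated controls.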

[6] = NCI Yeast Anticancer Drug Screen. Data for the mlh1 rad18 strain (AID 175); details: S. cerevisiae mlh1 rad18 strain growth inhibition, hits give high values; at 50.0 µM unless noted
Summary of the method: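 Yeast w/ defined DNA-repair lesions; compound exposure; growth vs vehicle controls → % inhibition.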

Measured: growth inhibition

COc1ccc(COC(=O)Nc2ccc(Br)cc2)c(OC)c1
inactive: [1] -5.05% | [2] 33.6% | [3] 27.2% | [4] -16.6% | [5] 16.8% | [6] 9.55%

CC(C)=C(Nc1ccccc1)NC(C)C
inactive: [1] 47.4% | [2] -19.1% | [3] -28.4% | [4] -16.2% | [5] -40.6% | [6] -3.15%

CCCCOC(=O)COc1c(Cl)ccc(Cl)c1Cl
inactive: [1] 6.95% | [2] -0.75% | [3] 7% | [4] -3.5% | [5] 11.3% | [6] 6.7%

[Mn+2].[NH-]C(Cc1ccc(O)cc1)C(=O)O.[NH-]C(Cc1ccc(O)cc1)C(=O)O (stereo unspecified)
inactive: [1] 0.35% | [2] 15.3% | [3] -10.5% | [4] -19.1% | [5] 0.95% | [6] -13%

O=C(O)CCC1NC(/C(=C/c2ccccc2O)NC(=O)c2ccccc2)OC1=O (stereo unspecified)
inactive: [1] -0.75% | [2] -8.1% | [3] -14.1% | [4] -19.1% | [5] -8.25% | [6] -16.1%

CCC(=O)Oc1ccc(C(=O)c2ccc(OC(=O)CC)cc2)cc1
inactive: [1] 5.05% | [2] -24.9% | [3] 13.8% | [4] 11.4% | [5] 8.05% | [6] 4.1%

CCOC(=O)Cc1ccc2ccccc2c1
inactive: [1] 7.3% | [2] -24.1% | [3] -1.95% | [4] 1.2% | [5] 8.05% | [6] 7.5%

CN(C)c1nc(S(C)(=O)=O)nc2nc(Cl)[nH]c12
inactive: [1] 6.2% | [2] -13.6% | [3] -0.85% | [4] -7.1% | [5] 3.65% | [6] -9.8%

CC(C)CCC[C@@H](C)[C@H]1CC[C@H]2[C@@H]3CCC4=CC(=O)NCC[C@]4(C)[C@H]3CC[C@]12C
inactive: [1] 12.8% | [2] -3.25% | [3] 34.6% | [4] 27.2% | [5] -9.35% | [6] 15.9%

CCCCCC=C(c1cc(Cl)c(OC)c(C(N)=O)c1)c1cc(Cl)c(OC)c(C(N)=O)c1
inactive: [1] -20.1% | [2] -9.35% | [3] -12.4% | [4] -92.9% | [5] 5.5% | [6] -13.9%

CC(C)(C)C(=O)NC(OC(NC(=O)C(C)(C)C)C(=O)C(C)(C)C)C(=O)C(C)(C)C (stereo unspecified)
inactive: [1] 4.05% | [2] 6.25% | [3] -21.4% | [4] -0.6% | [5] -0.1% | [6] 21%

O=S(=O)(Cc1nc2ccccc2[nH]1)Cc1nc2ccccc2[nH]1
inactive: [1] -3.4% | [2] 4.25% | [3] 14.8% | [4] -7.25% | [5] 4.95% | [6] 9.3%

OC1(c2cccc(C(F)(F)F)c2)CCN(C2CC2c2ccccc2)CC1 (stereo unspecified)
active: [1] 87.2% | [2] 77.7% | [3] 90.8% | [4] 85.1% | [5] 84.3% | [6] 81.5%

NC(=O)OCCOC(N)=O
inactive: [1] 7.5% | [2] 1% | [3] -31.9% | [4] -9.95% | [5] 15.8% | [6] 2.55%

CCCCCCCCCCCCCCCCCCNC(=S)N/N=C/c1ccccc1[N+](=O)[O-]
inactive: [1] -17.1% | [2] 2.75% | [3] -20.1% | [4] 4.95% | [5] -13.1% | [6] -7.65%

S=c1[nH]c2ccccc2c(=S)n1CN1CCCCC1
inactive: [1] -26.6% | [2] -27.4% | [3] -15.3% | [4] -13.1% | [5] 4.6% | [6] -11.9%

COC(=O)c1cc(C(=O)OC)c(CC(=O)C(=O)NC2C3CC4CC(C3)CC2C4)nc1CC(=O)C(=O)NC1C2CC3CC(C2)CC1C3 (stereo unspecified)
inactive: [1] 0.5% | [2] 25.2% | [3] -11.9% | [4] 10.2% | [5] 13.7% | [6] 10.9%

CC(Oc1c(Cl)cc(Cl)cc1Cl)C(=O)O (stereo unspecified)
inactive: [1] -13.7% | [2] -51.8% | [3] -8.6% | [4] 12.8% | [5] -34.9% | [6] -15.8%

COc1ccc2[nH]c3ccccc3c(=O)c2c1
inactive: [1] 12.6% | [2] -3.2% | [3] 8.8% | [4] -66.4% | [5] 3% | [6] -6.65%

CC1CCC2C(=O)OC(=O)C2C1 (stereo unspecified)
inactive: [1] 6.2% | [2] -10.2% | [3] 11.6% | [4] 23.6% | [5] 18.4% | [6] 4.7%

NC1=C(O)C(=O)C(c2ccc3c(c2)OCO3)O1 (stereo unspecified)
inactive: [1] -17.6% | [2] -5% | [3] -19.9% | [4] -30.2% | [5] 24.8% | [6] -5.2%

C(/C=N/NC1=NCCN1)=N\NC1=NCCN1
inactive: [1] 42% | [2] 18.1% | [3] 28.4% | [4] 2.85% | [5] 36.6% | [6] 41.5%

Cc1ccc2sccc(=O)c2c1
inactive: [1] 1.05% | [2] -2.1% | [3] -8.95% | [4] -12.8% | [5] -5.95% | [6] 7.6%

OCCCCCCCl
inactive: [1] -28.8% | [2] -24.8% | [3] -11.6% | [4] -6.65% | [5] -3.05% | [6] 3.6%

CCN(CC)/N=C/c1cc([N+](=O)[O-])ccc1O
inactive: [1] 24.9% | [2] 5.4% | [3] -6.85% | [4] -50.9% | [5] 2.9% | [6] 15.7%

COc1ccc(/C=N/NC(=O)c2sc(=S)n(-c3ccccc3)c2N)cc1
inactive: [1] 2.9% | [2] -0.45% | [3] -40.1% | [4] -16.9% | [5] -17.1% | [6] -7.5%

NNC(=S)N/N=C/c1ccc([N+](=O)[O-])s1
inactive: [1] 9.2% | [2] -2.4% | [3] 24.1% | [4] -47.4% | [5] -19.8% | [6] 6.35%

O=[N+]([O-])c1ccc(N(CCO)CCO)cc1
inactive: [1] 1.05% | [2] -12.8% | [3] -1.75% | [4] 9.25% | [5] -6.4% | [6] -17.1%

O=C1c2cc(Cc3ccccc3)c(=O)c(Cc3ccccc3)cc2C(=O)c2cc(Cc3ccccc3)c(=O)c(Cc3ccccc3)cc21
inactive: [1] 23% | [2] -11.3% | [3] -11.3% | [4] -26% | [5] -6.35% | [6] 20.3%

Cc1ccc(S(=O)(=O)NNC(=O)CCn2[nH]c(=O)c(Cl)c(Cl)c2=O)cc1
inactive: [1] -16.9% | [2] -9.65% | [3] -8.1% | [4] -38.1% | [5] -0.3% | [6] -12.1%

O=C(Cc1csc(-c2nc(CC(=O)NNc3ccccc3)cs2)n1)NNc1ccccc1
inactive: [1] 12.7% | [2] -3.4% | [3] -27.9% | [4] -38.4% | [5] 2.75% | [6] -12.6%

NC1CCC(C(=O)O)CC1 (stereo unspecified)
inactive: [1] -3% and -3.15% | [2] 0.95% and 15.9% | [3] -3.5% and 4.4% | [4] -52% and 57% | [5] 6.15% and 61.3% | [6] -7.65% and 28.4%

CNC(=O)CNC(=O)C(NC(=O)CNC(=O)C1CCCN1C(=O)C(C)NC(=O)C(NC(C)=O)C(C)C)C(C)C (stereo unspecified) (Ac-VAPGVG-NHMe; configuration not given here)
inactive: [1] 0.3% | [2] -13.9% | [3] 3.55% | [4] -6.6% | [5] -11.7% | [6] -4.75%

CC(=O)OC(C(N)=O)c1ccccc1 (stereo unspecified)
inactive: [1] -0.7% | [2] -0.7% | [3] -3.3% | [4] -9.7% | [5] 3.45% | [6] -2.95%

O/C(=C/c1ncnc2ccccc12)c1cccc(Cl)c1
inactive: [1] 12.5% | [2] 4.4% | [3] 22.8% | [4] -11.4% | [5] 14.7% | [6] 15%

CC(=O)Nc1ccccc1C(C#N)Cc1ccccc1 (stereo unspecified)
inactive: [1] 13.3% | [2] 5.55% | [3] 14.1% | [4] -32.4% | [5] 1.15% | [6] 8.95%
